# Experimental data as given in the supplement of paper PMC11001985.
# Compound: C#CCNC(=O)CCSSCCC(=O)NCCc1ccc(C=O)c(C=O)c1
# Experiment: lysine labeling ratio R10:1 (500 µM / 50 µM probe), SILAC-ABPP in living cells; higher = lower intrinsic lysine reactivity toward the probe, active = 2 or less
# Conditions: HeLa; probe concentrations 500 vs 50 µM
# How it was run: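 Each lysine carries an R value: the filtered median of MS1 peptide ratios of high probe to low probe, with the median then taken over forward and reverse replicates. These came from living SILAC light and heavy HeLa cells in PBS at room temperature labelled with an alkyne-tagged, disulfide-linked lysine probe at 500 µM or 50 µM, in forward and reverse swaps. The lysates were mixed, clicked to biotin-azide, trypsin-digested, captured on neutravidin, released by DTT, alkylated and run by LC-MS/MS on a TIMS-TOF Pro. The highest value allowed is 20.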
# Chain of UniProt P08727 (P08727 whole entry): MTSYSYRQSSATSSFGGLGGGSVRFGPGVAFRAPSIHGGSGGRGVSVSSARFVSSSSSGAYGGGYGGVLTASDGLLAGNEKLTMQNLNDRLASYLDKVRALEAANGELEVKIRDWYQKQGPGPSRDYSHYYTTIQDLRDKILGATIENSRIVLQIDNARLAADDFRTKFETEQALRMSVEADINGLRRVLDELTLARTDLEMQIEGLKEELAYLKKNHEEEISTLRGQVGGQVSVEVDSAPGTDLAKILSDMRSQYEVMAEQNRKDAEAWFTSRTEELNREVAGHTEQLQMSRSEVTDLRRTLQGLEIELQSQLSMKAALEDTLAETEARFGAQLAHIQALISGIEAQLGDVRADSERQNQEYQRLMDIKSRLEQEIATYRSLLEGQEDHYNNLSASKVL
# Chain of UniProt P34897 (P34897 whole entry): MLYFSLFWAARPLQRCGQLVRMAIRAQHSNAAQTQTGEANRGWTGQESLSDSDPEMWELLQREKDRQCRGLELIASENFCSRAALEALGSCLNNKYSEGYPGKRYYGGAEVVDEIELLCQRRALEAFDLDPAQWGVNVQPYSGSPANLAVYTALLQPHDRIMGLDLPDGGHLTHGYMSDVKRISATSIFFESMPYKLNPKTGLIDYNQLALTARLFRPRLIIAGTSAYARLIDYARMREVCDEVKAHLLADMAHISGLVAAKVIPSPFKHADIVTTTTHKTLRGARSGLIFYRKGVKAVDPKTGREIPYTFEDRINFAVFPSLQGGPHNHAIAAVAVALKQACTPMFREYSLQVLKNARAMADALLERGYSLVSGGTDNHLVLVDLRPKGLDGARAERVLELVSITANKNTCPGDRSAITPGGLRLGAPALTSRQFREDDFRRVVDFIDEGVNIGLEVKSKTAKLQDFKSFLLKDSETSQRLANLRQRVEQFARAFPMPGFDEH
# Chain of UniProt Q9H4F8 (Q9H4F8 whole entry): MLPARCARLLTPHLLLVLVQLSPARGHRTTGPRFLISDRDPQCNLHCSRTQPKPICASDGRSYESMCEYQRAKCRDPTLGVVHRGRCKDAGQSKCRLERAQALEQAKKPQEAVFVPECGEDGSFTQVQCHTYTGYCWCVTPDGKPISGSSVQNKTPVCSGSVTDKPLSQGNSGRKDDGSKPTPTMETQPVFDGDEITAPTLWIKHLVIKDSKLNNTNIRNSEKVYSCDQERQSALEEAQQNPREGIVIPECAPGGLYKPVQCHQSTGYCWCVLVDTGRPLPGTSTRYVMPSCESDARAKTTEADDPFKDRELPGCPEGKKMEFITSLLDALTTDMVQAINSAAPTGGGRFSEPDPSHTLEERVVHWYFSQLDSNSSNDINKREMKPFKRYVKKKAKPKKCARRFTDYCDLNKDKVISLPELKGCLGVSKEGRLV
# Chain of UniProt P26038 (P26038 whole entry): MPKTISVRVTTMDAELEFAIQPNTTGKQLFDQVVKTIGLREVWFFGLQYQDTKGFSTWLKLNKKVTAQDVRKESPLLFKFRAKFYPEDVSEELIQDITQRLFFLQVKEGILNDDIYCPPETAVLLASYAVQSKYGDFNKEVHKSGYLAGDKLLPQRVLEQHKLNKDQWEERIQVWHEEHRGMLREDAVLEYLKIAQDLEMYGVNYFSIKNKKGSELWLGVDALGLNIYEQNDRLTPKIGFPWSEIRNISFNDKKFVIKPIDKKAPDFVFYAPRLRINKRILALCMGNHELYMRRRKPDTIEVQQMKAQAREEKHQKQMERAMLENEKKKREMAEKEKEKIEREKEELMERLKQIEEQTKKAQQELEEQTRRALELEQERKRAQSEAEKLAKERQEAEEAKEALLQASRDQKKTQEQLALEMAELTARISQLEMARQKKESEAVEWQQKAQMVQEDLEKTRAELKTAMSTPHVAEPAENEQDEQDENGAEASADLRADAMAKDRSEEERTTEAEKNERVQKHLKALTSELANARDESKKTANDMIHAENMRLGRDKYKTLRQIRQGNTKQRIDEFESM
# Chain of UniProt P55072 (P55072 whole entry, looked up): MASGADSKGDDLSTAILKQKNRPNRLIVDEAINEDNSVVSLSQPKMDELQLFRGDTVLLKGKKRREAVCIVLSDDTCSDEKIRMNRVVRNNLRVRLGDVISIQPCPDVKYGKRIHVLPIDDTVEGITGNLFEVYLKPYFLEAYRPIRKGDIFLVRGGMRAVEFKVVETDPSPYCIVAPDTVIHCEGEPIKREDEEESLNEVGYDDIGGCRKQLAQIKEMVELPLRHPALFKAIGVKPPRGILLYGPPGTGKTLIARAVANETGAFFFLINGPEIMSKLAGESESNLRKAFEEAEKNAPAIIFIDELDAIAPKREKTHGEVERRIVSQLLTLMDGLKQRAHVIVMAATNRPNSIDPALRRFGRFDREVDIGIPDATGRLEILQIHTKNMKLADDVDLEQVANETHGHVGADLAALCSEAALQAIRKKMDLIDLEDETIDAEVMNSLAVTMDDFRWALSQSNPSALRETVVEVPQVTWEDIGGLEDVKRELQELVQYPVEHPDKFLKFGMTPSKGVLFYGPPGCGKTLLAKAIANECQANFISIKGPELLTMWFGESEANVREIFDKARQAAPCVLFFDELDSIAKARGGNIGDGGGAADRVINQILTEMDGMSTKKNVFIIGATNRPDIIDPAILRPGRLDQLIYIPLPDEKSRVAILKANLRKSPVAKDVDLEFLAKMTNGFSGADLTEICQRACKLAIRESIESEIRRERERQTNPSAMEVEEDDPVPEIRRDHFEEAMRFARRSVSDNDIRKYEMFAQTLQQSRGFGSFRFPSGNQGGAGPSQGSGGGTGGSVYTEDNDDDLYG
# Chain of UniProt P25705 (P25705 whole entry): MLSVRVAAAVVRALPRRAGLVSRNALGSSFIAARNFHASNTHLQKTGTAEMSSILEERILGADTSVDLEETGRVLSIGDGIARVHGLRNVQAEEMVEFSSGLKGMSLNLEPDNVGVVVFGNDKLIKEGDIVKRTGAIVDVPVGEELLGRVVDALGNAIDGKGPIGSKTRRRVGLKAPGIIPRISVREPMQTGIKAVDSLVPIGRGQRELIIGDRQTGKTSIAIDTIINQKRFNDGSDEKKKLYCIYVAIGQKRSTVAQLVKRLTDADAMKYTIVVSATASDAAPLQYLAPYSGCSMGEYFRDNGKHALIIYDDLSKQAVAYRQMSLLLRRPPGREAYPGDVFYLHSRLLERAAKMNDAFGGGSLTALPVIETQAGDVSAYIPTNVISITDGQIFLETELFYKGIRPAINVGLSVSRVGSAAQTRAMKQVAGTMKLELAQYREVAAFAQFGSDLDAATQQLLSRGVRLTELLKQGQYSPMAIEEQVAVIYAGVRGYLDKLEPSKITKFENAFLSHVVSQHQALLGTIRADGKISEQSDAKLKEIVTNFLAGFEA
row,Target,lysine labeling ratio R10:1
1,SMOC1 (lysine site: K381) (UniProt Q9H4F8),1.04 (active)
2,SHMT2 (lysine site: K302) (UniProt P34897),2.59 (inactive)
3,UniProt P55072 (lysine site: K658),6.64 (inactive)
4,UniProt P25705 (lysine site: K434),1.73 (active)
5,MSN (lysine site: K412) (UniProt P26038),3.35 (inactive)
6,UniProt P08727 (lysine site: K140),2.21 (inactive)
